Measured values: PubChem BioAssay (NCATS)
Values joined by “and” are separate entries in the source; they are usually repeats but may differ in a detail not shown here. Equal values may be shown once. Results filed as inconclusive are left out. A call without a number means that no potency is given here. Active and inactive are the calls of the source. Calls come from the whole dose curve; as a rule, active = well fitted inhibition curve with a large enough effect; inconclusive = small, poorly fitted or top-dose-only effect; inactive = flat fitted curve, though single readings scatter. Starred links: 1 amine or outer side, 2 acyl side, 3 side chain; linkers in the order of their positions; H or OH if unused. Positions of bridges follow the written chain, without caps; N, C: chain ends. Non-standard residues stand in square brackets, D forms with d. Residues, ends and D or L forms follow the SMILES beside them. Chains are numbered I, II in the order given. Actinocin(9to1) = Cc1c2oc3c(C)ccc(C(=O)[*:1])c3nc-2c(C(=O)[*:2])c(N)c1=O; NMeV = CN[CH](C(=O)O)C(C)C; Sar = CNCC(=O)O

molecular target: Glutathione peroxidase 1 (Homo sapiens) (UniProt P07203); test: Primary qHTS Assay for Inhibitors of Recombinant Selenoprotein Glutathione Peroxidase 1 (GPX1) (AID 1845191); conditions: recombinant GPX1, GR-coupled NADPH fluorescence, 15 min; series mostly up to 48.8 µM; activity, negative = inhibition: at the top concentration; note: nearly all actives have a fitted effect of over 65% in size
Text: Assay Provider: Elias S.J. Arner MD PhD.
Department of Medical Biochemistry and Biophysics
Karolinska Institutet, Solna, Stockholm, Sweden
Selenoprotein glutathione peroxidases (GPX), like the ubiquitously expressed GPX1 and the ferroptosis modulator GPX4, enact their antioxidant activities by reducing hydroperoxides using glutathione. […] GPX1 and GPX4 inhibitors have thus shown promise as anti-cancer agents. Existing inhibitors are often promiscuous, or modulate GPX activity only indirectly, so novel direct inhibitors identified through screening against GPX1 and GPX4 could be valuable. Here, we developed optimized glutathione reductase (GR)-coupled GPX assays for the biochemical high-throughput screen (HTS) of almost 12,000 compounds with known mechanisms of action. Initial hits were triaged using a GR counter-screen, assessed for isoform specificity using a separate GPX2 assay, and were assessed for general selenocysteine-targeting activity using a thioredoxin reductase (TXNRD1) assay. With this suite of assays, we identified novel GPX1/GPX2- and GPX4-specific inhibitors and can here present a validated pipeline for future discovery research for selenoprotein-targeting agents.
SEQUENCE No. (e.g., 1, 2, 3, etc.); […] (e.g., Cells, Incubation, Reagent, etc.); VALUE; DESCRIPTION.
1; Reagent 1; 3 uL; GPx1 enzyme or no enzyme control in 1536-well, black, solid Greiner assay plate.
2; Compound; 25 nL; Kalypsis pin tool (Wako USA) equipped with a 1536-well pin head.
3; Incubation; 30 min; room temperature.
4; Reagent 2; 1 uL; 10 nM GPX1, 1 mM GSH, 0.5 mM CHP, 0.5 mM NADPH, 100 nM GR, 0.01% BSA substrate
5; Detection; Fluorescence; ViewLux microplate reader, excitation 340 nm and emission 450 nm.
6; Incubation; 15 min; room temperature.
7; Detection; Fluorescence; ViewLux microplate reader, excitation 340 nm and emission 450 nm.
NOTES (numbers refer to Sequence numbers above)
1. 3 uL of 16.66 nM GPX1 and 0.016% BSA in assay buffer (50 mM Tris-HCl, 2 mM EDTA (pH 7.5), 150 mM NaCl) was added to columns 3-48 of 1536-well assay plates using a BioRAPTR Flying Reagent Dispenser (Let's Go Robotics (LGR), Carlsbad, CA). A no-enzyme control (0.01% BSA in TES assay buffer) was added to columns 1-2.
2. 25 nL of test compounds and DMSO controls were added to each well with a pin tool (Kalypsys).
3. The assay plates were incubated for 30 minutes at room temperature.
4. 1 uL of master mix (500 nM glutathione reductase (GR), 5 mM reduced glutathione (GSH), 2.5 mM NADPH in assay buffer) was added. 1 uL of cumene hydroperoxide (CHP) ([2.5 mM] in 50% EtOH) was then added within 5 minutes to initiate the reaction. Final concentrations were: 10 nM GPX1, 1 mM GSH, 0.5 mM CHP, 0.5 mM NADPH, 100 nM GR, 0.01% BSA.
5. Initial fluorescence readout (t=0) at 340/450 nm was measured using a ViewLux multimodal detector (PerkinElmer, Waltham, MA).
7. Endpoint fluorescence readout (t=15) at 340/450 nm was measured 15 min after room temperature incubation.

Sequence of Glutathione peroxidase 1 (Homo sapiens) (P07203 whole entry, looked up): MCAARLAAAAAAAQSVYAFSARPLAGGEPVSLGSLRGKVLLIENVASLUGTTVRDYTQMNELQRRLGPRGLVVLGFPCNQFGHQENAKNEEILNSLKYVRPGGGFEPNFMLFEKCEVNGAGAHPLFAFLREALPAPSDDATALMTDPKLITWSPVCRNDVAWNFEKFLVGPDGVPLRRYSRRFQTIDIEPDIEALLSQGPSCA

SMILES	outcome	Potency	activity, negative = inhibition
CCN(CC)CCCCNc1ncc2c(n1)N(C)C(=O)N(c1c(Cl)c(OC)cc(OC)c1Cl)C2	inactive		
Cc1cc(C(=O)NOCCO)c(Nc2ccc(I)cc2F)n(C)c1=O	inactive		
FC(F)c1nc2ccccc2n1-c1nc(N2CCOCC2)nc(N2CCOCC2)n1		inactive	
COc1ccc(Nc2nccc(NCCO)n2)cc1	inactive		
CCCc1nc(C(C)(C)O)c(C(=O)O)n1Cc1ccc(-c2ccccc2-c2nn[nH]n2)cc1		inactive	
Cc1ncc(-c2ccnc(Nc3ccc(S(C)(=O)=O)cc3)n2)n1C(C)C		inactive	
N[C@H]1CN(c2c(F)cc3c(=O)c(C(=O)O)cn(C4C[C@@H]4F)c3c2Cl)CC12CC2 (stereo not given in full)			3.61% (inactive)
OC[C@H]1OC(O)C[C@@H](O)[C@H]1O (stereo not given in full)	inactive		
COc1cc2ncnc(Nc3cccc(Br)c3)c2cc1OC	inactive		
CC(C(C)N1CC(=O)NC(=O)C1)N1CC(=O)NC(=O)C1 (stereo not given)	inactive		
CC(C)C[C@H](NC(=O)CNC(=O)c1cc(Cl)ccc1Cl)B1OC(=O)CC(CC(=O)O)(C(=O)O)O1 (stereo not given in full)			-0.619% (inactive)
Cn1c(Nc2ccc(C(F)(F)F)cc2)nc2cc(Oc3ccnc(-c4ncc(C(F)(F)F)[nH]4)c3)ccc21	inactive		
O=C(O)CCCCC(CCSCc1ccccc1)SCc1ccccc1 (stereo not given)			2.58% (inactive)
COC(=O)C1C2CC3c4[nH]c5cc(OC)ccc5c4CCN3CC2CC(OC(=O)c2cc(OC)c(OC)c(OC)c2)C1OC (stereo not given)	inactive		
O=C1NCCc2[nH]c(-c3ccncc3)cc21	inactive		
CCOC(=O)[C@@H](N)Cc1ccc(-c2cc(O[C@H](c3ccc(Cl)cc3-n3ccc(C)n3)C(F)(F)F)nc(N)n2)cc1		inactive	
CCCNS(=O)(=O)Nc1ncnc(OCCOc2ncc(Br)cn2)c1-c1ccc(Br)cc1		inactive	
N#Cc1c(NC(=O)c2cccc3ccccc23)sc2c1CCCC2	inactive		
Cn1cc(C2=C(c3c4n(c5ccccc35)CCC(CN)C4)C(=O)NC2=O)c2ccccc21 (stereo not given)	inactive [at 9.52 µM]		
Cn1cnc2c(F)c(Nc3ccc(Br)cc3F)c(C(=O)NOCCO)cc21			-4.74% (inactive)

SMILES	outcome	Potency	activity, negative = inhibition
O=[N+]([O-])c1cn2c(n1)OC[C@@H](OCc1ccc(OC(F)(F)F)cc1)C2		inactive	
CN(C)c1ccc2cc(C(=O)N[C@@H](CCCN=C(N)CCl)C(=O)NCc3ccccc3)ccc2c1			-18.2% (inactive)
CCNC(=O)c1cc2c(-c3cc(OCCN4CCCC4)c(Cl)cc3Cl)nc(N)nc2s1			-7.71% [at 27.7 µM] (inactive)
Nc1ccc(C(=O)Nc2cccc(-c3nc(N4CCOCC4)c4oc5ncccc5c4n3)c2)cn1		inactive	
Nc1ccn(C[C@@H](CO)OCP(=O)(O)O)c(=O)n1			-28.5% [at 0.4 µM] (inactive) and -6.08% [at 9.52 µM] (inactive)
O=C(Nc1nnc(-c2ccco2)o1)c1cc(-c2ccccc2)nc2ccccc12			1.72% (inactive)
Cc1c2oc3c(C)ccc(C(=O)NC4C(=O)NC(C(C)C)C(=O)N5CCCC5C(=O)N(C)CC(=O)N(C)C(C(C)C)C(=O)OC4C)c3nc-2c(C(=O)NC2C(=O)NC(C(C)C)C(=O)N3CCCC3C(=O)N(C)CC(=O)N(C)C(C(C)C)C(=O)OC2C)c(N)c1=O (stereo not given) (I: TVP[Sar][NMeV] / II: TVP[Sar][NMeV]; ester I:1-I:C, II:1-II:C; linker I:N-II:N via Actinocin(9to1); configuration not given here)	inactive [at 27.7 µM]		
CCN(C(=O)c1c(O)c2c(Cl)cccc2n(C)c1=O)c1ccccc1		inactive	
O=C(CCCCCCC(=O)Nc1cccnc1)NO	inactive		
O=c1c(O)c(-c2ccc(O)c(O)c2)oc2cc(O)ccc12	inactive		
O=C(O)CCCCCC(=O)NN=C1CCCC1	inactive		
C=CC(=O)Nc1ccc2ncnc(Nc3ccc(OCc4cccc(F)c4)c(Cl)c3)c2c1		inactive	
COc1cc([C@@H]2c3cc4c(cc3[C@H](O)[C@H]3COC(=O)[C@@H]23)OCO4)cc(OC)c1OC	inactive		
CCCCOc1ccc(C(=O)Nc2ccc(F)cc2F)cc1	inactive		
CCN(CC)Cc1ccc2cc(COC(=O)Nc3ccc(C(=O)NO)cc3)ccc2c1		inactive	
Nc1cccc2c1C(=O)N(C1CCC(=O)NC1=O)C2=O (stereo not given)		inactive	
N#Cc1cc(NC(=O)Nc2nnc(-c3ccncc3)s2)ccc1-c1cn[nH]c1	inactive		
NC(=O)Nc1cc(-c2ccc(CN3CCOCC3)cc2)sc1C(N)=O	inactive		
CCS(=O)(=O)Nc1ccc2[nH]c(O)c(C(=Nc3ccc(CN4CCCCC4)cc3)c3ccccc3)c2c1			-10% (inactive)
C[C@H](CCC(=O)O)[C@H]1CCC2C3C[C@H](O)[C@@H]4C[C@H](O)CC[C@]4(C)C3CC[C@@]21C (stereo not given in full)			4.33% (inactive)
